Measurements published in PubChem BioAssay (Tox21).
Records with an inconclusive call do not appear. A call without a number means that no potency is given here. Activity calls are given as the source filed them. Calls follow the shape of the dose curve; as a rule, active = well fitted cell-killing curve with a large enough effect in the repeat runs (not every such curve was filed as active); inconclusive = weak or mixed curves, or effect the other way; inactive = no such curve, though single readings can be large or run the other way.

Experiment: qHTS assay to identify small molecule antagonists of the farnesoid-X-receptor (FXR) signaling pathway - cell viability counter screen (AID 743221); also: nearly all actives have a fitted effect of over 50% in size
Conditions: FXR-bla HEK293T viability, CellTiter-Glo luminescence, 16 h; series mostly up to 62.6 µM
Text: National Center for Advancing Translational Sciences [NCATS]
NIH Chemical Genomics Center [NCGC]
U.S. Environmental Protection Agency [EPA]
National Institutes of Environmental Health Sciences [NIEHS]
National Toxicology Program [NTP]
U.S. Food and Drug Administration [FDA]
The farnesoid-X-receptor (FXR), a nuclear hormone receptor, is highly expressed in liver, intestine, kidney and adrenal cortex. Natural ligands of FXR are the bile acids (Cholic acid, Chenodeoxy cholic acid etc). FXR is an important regulator of diverse metabolic pathways, including the bile acid homeostasis, lipid and glucose metabolisms. FXR regulates the expression of target genes by binding either as a monomer or as a heterodimer with the retinoid X receptor (RXR). Numerous studies have reported that FXR exerts protective function during cholestasis, diabetes, liver regeneration, and cancer. To identify compounds that inhibit FXR signaling, GeneBLAzer FXR-UAS-bla HEK 293T cell line (Invitrogen, Carlsbad, CA) containing a beta-lactamase reporter gene under the control of a UAS response element was used to screen the Tox21 10K compound library. The cytotoxicity of the Tox21 compound library against the FXR-bla cell line was tested in parallel by measuring the cell viability using CellTiter-Glo assay in the same wells.
Tox21 Assay Protocol Summary:
FXR-bla cells were dispensed at 5000 cells/5uL/well in 1536-well black wall/clear bottom plates using a Multidrop Combi (Thermo Fisher Scientific, Waltham, MA) dispenser. After the assay plates were incubated at 37 C and 5% CO2 for 5 h, 23 nL of compounds dissolved in DMSO, positive controls or DMSO only was transferred to the assay plate by a Pintool station (Kalypsys, San Diego, CA), followed by addition of 1 uL Chenodeoxycholic acid (50 uM, final concentration in the wells). The assay plates were incubated at 37C for 16 h. After 1 uL of LiveBLAzerTM B/G FRET substrate was added using a Bioraptr Flying Reagent Dispenser (FRD) workstation (Beckman Coulter, Indianapolis, IN), the plates were incubated at room temperature for 2 h, and fluorescence intensity was measured by an Envision plate reader (PerkinElmer, Shelton, CT). For cell viability readout that measures cytotoxicity, 4uL/well of CellTiter-Glo reagent was added into the assay plates using a Bioraptr FRD. After 30 min incubation at room temperature, the luminescence intensity in the plates was measured using a ViewLux plate reader (PerkinElmer).

Which Potency does the source give for `CN(C)C/C=C(/c1ccc(Br)cc1)c1cccnc1` here?
Its Potency is “inactive”.

With `CC(C)(C)c1cc(CCC(=O)OCC(COC(=O)CCc2cc(C(C)(C)C)c(O)c(C(C)(C)C)c2)(COC(=O)CCc2cc(C(C)(C)C)c(O)c(C(C)(C)C)c2)COC(=O)CCc2cc(C(C)(C)C)c(O)c(C(C)(C)C)c2)cc(C(C)(C)C)c1O` as the compound, how does the Potency read?
Its Potency is “inactive”.

With `Oc1ccc(Cc2ccccc2)cc1` as the compound, how does the Potency read?
The Potency was “inactive”.

For `O=C(O)/C=C/c1cnc[nH]1`, which Potency is on record?
The Potency was “inactive”.

For `O=C(Nc1ccccc1)OCC(CN1CCCCC1)OC(=O)Nc1ccccc1` (stereo not given), which Potency is on record?
The Potency was “inactive”.

Which Potency does the source give for `N=C(N=C(N)N)N1CCOCC1` here?
Its Potency is “inactive”.

Which Potency does the source give for `CCCOc1ccc2nc(NC(=O)OC)[nH]c2c1` here?
The Potency was “inactive”.

For `ClC(Cl)(Cl)c1ccc(C(Cl)(Cl)Cl)cc1`, which Potency is on record?
The Potency was “inactive”.

Which Potency does the source give for `Oc1ccc2c(c1)OCO2` here?
The Potency was “inactive”.

Which Potency does the source give for `CC(C)(C)C(=O)OCOP(=O)(COCCn1cnc2c(N)ncnc21)OCOC(=O)C(C)(C)C` here?
Its Potency is “inactive”.

Which Potency does the source give for `Nc1ccc(C(=O)N2CC3CC(CN(Cc4ccccc4)C3)C2)cc1` here?
Its Potency is “inactive”.

Which Potency does the source give for `CCC(C)N(C)C(=O)c1cc2ccccc2c(-c2ccccc2Cl)n1` (stereo not given) here?
The Potency was “inactive”.

With `CCN(CC)C(C)=O` as the compound, how does the Potency read?
The Potency was “inactive”.

For `O=C(NN1CCCC1)NS(=O)(=O)c1ccc(Cl)cc1`, which Potency is on record?
The Potency was “inactive”.

For `COc1ccc2[nH]c(S(=O)Cc3ncc(C)c(OC)c3C)nc2n1` (stereo not given), which Potency is on record?
Its Potency is “inactive”.

With `C1CCC2OC2C1` (stereo not given) as the compound, how does the Potency read?
Its Potency is “inactive”.

Which Potency does the source give for `CC(C)(C)C1CCCCC1O` (stereo not given) here?
The Potency was “inactive”.

For `Cc1cccc(C(C)(C)C)c1O`, which Potency is on record?
Its Potency is “inactive”.

With `CC(C)=CCCC(C)CC=O` (stereo not given) as the compound, how does the Potency read?
The Potency was “inactive”.

Which Potency does the source give for `COc1ccc([C@@H]2Sc3ccccc3N(CCN(C)C)C(=O)[C@@H]2OC(C)=O)cc1` here?
The Potency was “inactive”.

For `Cc1ccc2c(ccc3ccccc32)c1`, which Potency is on record?
Its Potency is “inactive”.

With `O=C1[C@H](CC[C@H](O)c2ccc(F)cc2)[C@@H](c2ccc(O)cc2)N1c1ccc(F)cc1` as the compound, how does the Potency read?
Its Potency is “inactive”.

Which Potency does the source give for `N#Cc1cc2ccccc2c2ccccc12` here?
The Potency was “inactive”.

Which Potency does the source give for `CNS(=O)(=O)Cc1ccc2[nH]cc(CCN(C)C)c2c1` here?
The Potency was “inactive”.

With `CCCCCCCCC(CO)CCCCCC` (stereo not given) as the compound, how does the Potency read?
Its Potency is “inactive”.

For `CNCC[C@@H](Oc1ccccc1C)c1ccccc1`, which Potency is on record?
Its Potency is “inactive”.

For `C=CC(=O)OCC(C)OCC(C)OCC(C)OC(=O)C=C` (stereo not given), which Potency is on record?
Its Potency is “inactive”.

With `CC(=O)/C(C)=C/C1C(C)=CCCC1(C)C` (stereo not given) as the compound, how does the Potency read?
Its Potency is “inactive”.

For `CCN1CCC[C@H]1CNC(=O)c1c(OC)ccc(Br)c1OC`, which Potency is on record?
The Potency was “inactive”.

Which Potency does the source give for `Cc1cc(CC(=O)O)c(C)n1-c1ccc(Cl)cc1` here?
Its Potency is “inactive”.

With `c1ccc(CNCc2ccccc2)cc1` as the compound, how does the Potency read?
The Potency was “inactive”.

Which Potency does the source give for `CCOc1ccc2[nH]cc(C(=O)NCc3ccccc3)c(=O)c2n1` here?
Its Potency is “inactive”.

With `O=c1[nH]cnc2ccccc12` as the compound, how does the Potency read?
The Potency was “inactive”.

With `O=C1c2cccc(O)c2C(=O)c2c(O)cc(CO)cc21` as the compound, how does the Potency read?
The Potency was “inactive”.

For `C#CCOC(=O)[C@@H](C)Oc1ccc(Oc2ncc(Cl)cc2F)cc1`, which Potency is on record?
Its Potency is “inactive”.

For `Oc1ccc(O)c2c(O)cccc12`, which Potency is on record?
The Potency was “inactive”.

With `O=C(/C=C/c1ccc(O)c(O)c1)O[C@@H]1C[C@](O)(C(=O)O)C[C@@H](O)[C@H]1O` as the compound, how does the Potency read?
Its Potency is “inactive”.

Which Potency does the source give for `NC1CCN(c2nc3c(cc2F)c(=O)c(C(=O)O)cn3-c2ccc(F)cc2F)C1` (stereo not given) here?
Its Potency is “inactive”.

With `CC[C@H](C)[C@@H](C(=O)O)n1sc2ccccc2c1=O` as the compound, how does the Potency read?
The Potency was “inactive”.

Which Potency does the source give for `Cc1ncsc1CCO` here?
Its Potency is “inactive”.
